# Source: PubChem BioAssay (EPA / NIEHS)
# Results filed as inconclusive are left out. The source made the active and inactive calls. Rule for the calls: active = hit-call score of the fitted dose curve at least 0.9, where 1 is the maximum; inconclusive = response in the unintended direction; inactive = score below 0.9.
# Columns and labels:
# [1] = target: Retinoic acid receptor RXR-alpha (Homo sapiens) (UniProt P19793); experiment: OT_NURR1_NURR1RXRa_1440: Odyssey Thera (OT) 24-hour HEK293T Protein Complementation Assay for Nurr1/retinoid X receptor (RXR) (AID 2283386)
# Retinoic acid receptor RXR-alpha (Homo sapiens), sequence (P19793 whole entry, looked up, the tested form may be a part): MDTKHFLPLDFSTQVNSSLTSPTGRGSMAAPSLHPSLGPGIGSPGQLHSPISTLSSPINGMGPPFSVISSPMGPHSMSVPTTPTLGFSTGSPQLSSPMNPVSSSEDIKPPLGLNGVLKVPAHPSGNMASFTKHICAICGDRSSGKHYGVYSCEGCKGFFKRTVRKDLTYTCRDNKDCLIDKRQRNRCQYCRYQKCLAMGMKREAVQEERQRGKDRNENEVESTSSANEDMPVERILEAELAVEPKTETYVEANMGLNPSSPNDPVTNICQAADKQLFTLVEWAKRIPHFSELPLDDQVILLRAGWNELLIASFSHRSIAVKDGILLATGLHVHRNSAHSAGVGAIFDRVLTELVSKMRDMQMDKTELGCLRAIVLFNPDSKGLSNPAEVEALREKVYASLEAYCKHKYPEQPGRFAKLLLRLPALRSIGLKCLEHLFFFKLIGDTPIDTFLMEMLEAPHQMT
# In short: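 Interaction of Nurr1 with RXRα brings fused reporter fragments together in human HEK293T cells, restoring a functional reporter. Fluorescence intensity is measured 24 h after chemical treatment, and values are analysed in the positive direction against DMSO.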
# [2] = target: Estrogen receptor beta (Homo sapiens) (UniProt Q92731); experiment: OT_ER_ERbERb_1440: Odyssey Thera (OT) 24-hour HEK293T Protein-Complementation Assay for Estrogen Receptor-beta/-beta Homodimer (AID 2283380);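 note: scored as signal increase over DMSO baseline for both agonists and antagonists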
# Estrogen receptor beta (Homo sapiens), sequence (Q92731 whole entry, looked up, the tested form may be a part): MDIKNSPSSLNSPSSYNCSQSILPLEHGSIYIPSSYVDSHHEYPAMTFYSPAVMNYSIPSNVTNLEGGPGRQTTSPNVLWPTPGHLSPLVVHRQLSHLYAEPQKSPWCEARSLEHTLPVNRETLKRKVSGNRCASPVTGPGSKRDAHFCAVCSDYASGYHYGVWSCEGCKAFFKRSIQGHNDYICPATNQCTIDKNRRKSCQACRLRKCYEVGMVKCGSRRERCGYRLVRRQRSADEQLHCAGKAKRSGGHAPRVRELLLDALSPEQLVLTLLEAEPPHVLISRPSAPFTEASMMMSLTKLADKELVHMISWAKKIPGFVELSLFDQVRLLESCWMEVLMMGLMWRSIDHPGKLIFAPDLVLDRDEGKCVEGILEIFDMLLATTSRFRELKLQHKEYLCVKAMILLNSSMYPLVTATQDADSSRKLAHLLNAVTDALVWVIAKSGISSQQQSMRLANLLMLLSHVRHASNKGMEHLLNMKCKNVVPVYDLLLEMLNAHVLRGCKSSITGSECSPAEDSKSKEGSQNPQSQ
# In short: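 HEK293T cells stably expressing ER beta LBD (aa 310-547) homodimer fragment-complementation reporter, dosed 24 h. Cells formaldehyde-fixed, Draq5-stained; gain in nuclear (agonist) or nuclear plus cytoplasmic (antagonist) fluorescence versus DMSO read by laser scanning cytometry.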
# [3] = target: Retinoic acid receptor RXR-alpha (Homo sapiens) (UniProt P19793); experiment: OT_NURR1_NURR1RXRa_0480: Odyssey Thera (OT) 8-hour HEK293T Protein Complementation Assay for Nurr1/retinoid X receptor (RXR) (AID 2283385)
# In short: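 8 h compound exposure, HEK293T; Nurr1/RXRα fragment complementation; fluorescence intensity; positive fitting direction vs DMSO baseline.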
# [4] = target: Estrogen receptor (Homo sapiens) (UniProt P03372); experiment: OT_ERa_GFPERaERE_0120: Odyssey Thera (OT) 2-hour HeLa Transcription Induction Assay for Estrogen Receptor (AID 2283382)
# Estrogen receptor (Homo sapiens), sequence (P03372 whole entry, looked up): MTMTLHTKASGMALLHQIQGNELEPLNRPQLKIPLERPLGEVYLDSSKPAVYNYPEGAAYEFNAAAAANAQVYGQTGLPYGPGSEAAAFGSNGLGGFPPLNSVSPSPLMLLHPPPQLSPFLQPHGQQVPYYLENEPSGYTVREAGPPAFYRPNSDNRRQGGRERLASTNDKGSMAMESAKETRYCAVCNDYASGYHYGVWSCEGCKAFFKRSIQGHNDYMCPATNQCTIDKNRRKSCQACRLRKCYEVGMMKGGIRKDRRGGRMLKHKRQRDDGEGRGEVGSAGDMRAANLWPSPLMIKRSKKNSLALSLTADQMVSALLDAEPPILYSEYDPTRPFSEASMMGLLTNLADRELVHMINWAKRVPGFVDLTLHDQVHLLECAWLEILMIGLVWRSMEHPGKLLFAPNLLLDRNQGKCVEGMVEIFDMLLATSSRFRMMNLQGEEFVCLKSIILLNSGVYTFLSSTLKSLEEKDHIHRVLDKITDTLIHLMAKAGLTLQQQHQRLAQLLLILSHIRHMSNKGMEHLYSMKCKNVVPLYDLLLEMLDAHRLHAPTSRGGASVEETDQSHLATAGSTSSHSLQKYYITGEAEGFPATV
# In short: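 HeLa, 384-well, 2 h chemical exposure; GFP reporter induction (ERE), fluorescence microscopy; high content image analysis; positive fitting direction vs DMSO.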
# [5] = target: Bile acid receptor (Homo sapiens) (UniProt Q96RI1); experiment: OT_FXR_FXRSRC1_0480: Odyssey Thera (OT) 8-hour HEK293T Protein-Complementation Assay for Farnesoid X receptor/SRC-1 Co-activator (AID 2283383)
# Bile acid receptor (Homo sapiens), sequence (Q96RI1 whole entry, looked up, the tested form may be a part): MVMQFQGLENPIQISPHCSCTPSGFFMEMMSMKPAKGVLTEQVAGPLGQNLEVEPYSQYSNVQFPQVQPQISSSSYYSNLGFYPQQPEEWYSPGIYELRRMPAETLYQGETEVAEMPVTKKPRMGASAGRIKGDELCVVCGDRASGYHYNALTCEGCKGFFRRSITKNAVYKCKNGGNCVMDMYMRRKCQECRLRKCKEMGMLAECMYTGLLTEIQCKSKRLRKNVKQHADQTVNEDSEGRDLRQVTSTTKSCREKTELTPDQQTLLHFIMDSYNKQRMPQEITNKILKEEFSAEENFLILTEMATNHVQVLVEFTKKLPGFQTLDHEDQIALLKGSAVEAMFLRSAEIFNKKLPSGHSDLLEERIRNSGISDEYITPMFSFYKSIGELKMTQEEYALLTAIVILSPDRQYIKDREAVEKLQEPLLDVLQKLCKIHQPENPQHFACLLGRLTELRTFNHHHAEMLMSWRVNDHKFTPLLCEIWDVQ
# In short: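 Human kidney HEK293T cells carried FXR/SRC-1 fragment-complementation constructs. Compounds were added and incubated 8 h. Reporter reassembly upon receptor–co-activator interaction was then quantified by fluorescence, with curves fitted in the positive direction relative to DMSO.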
smiles,measurement,setting,value
COc1ccccc1N,outcome,[1],inactive
Cc1cc(C)cc(C)c1,outcome,[2],inactive
same,outcome,[3],inactive
same,outcome,[1],inactive
Clc1cccc(Cl)c1Cl,outcome,[3],inactive
same,outcome,[1],inactive
O=C(NC(=O)c1c(F)cccc1F)Nc1ccc(Cl)cc1,outcome,[2],inactive
same,outcome,[4],inactive
same,outcome,[5],inactive
same,outcome,[3],inactive
same,outcome,[1],inactive
OCCCCO,outcome,[5],inactive
same,outcome,[3],inactive
same,outcome,[1],inactive
OCCN(CCO)CCO,outcome,[3],inactive
same,outcome,[1],inactive
Cc1cc(Cl)ccc1O,AC50,[2],63.8 µM (active)
same,outcome,[5],inactive
same,outcome,[3],inactive
